Measurements published in PubChem BioAssay AID1159580 (chemical genetic matrix, 2015).
The campaign covered roughly 5,500 compounds. About 2,000 (36%) were called active. Roughly 18% stayed inconclusive and do not appear here. Rule as the data show it: active = normalized growth mostly below about 0.91 (no sharp cut-off); inconclusive = no clear call, values can overlap the other calls; inactive = mostly above about 0.92. Some of the results follow.

Assay: chemical genetic growth profiling, strain panel (AID 1159580);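 also: tested at 20 µM; growth read once vehicle control cultures reached saturation at 30 °C; 1 = growth at the plate median or of vehicle wells; lower values mean less growth of the strain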
Details: growth OD

Measured: normalized growth

CC1=C(/C=C/C(C)=C/C=C/C(C)=C/CO)C(C)(C)CCC1
inactive: S. cerevisiae deletion strains, locus YJR043C, strain POL32, hits give low values 0.985 | S. cerevisiae deletion strains, locus YJR066W, strain TOR1, hits give low values 0.94 | S. cerevisiae deletion strains, locus YKL009W, strain mrt4, hits give low values 0.993 | S. cerevisiae deletion strains, locus YKL068W, hits give low values 0.997 | S. cerevisiae deletion strains, locus YKL085W, strain MDH1 (second series), hits give low values 0.972 | S. cerevisiae deletion strains, locus YKL085W, strain MDH1, hits give low values 0.972 | S. cerevisiae deletion strains, locus YKL160W, strain elf1, hits give low values 1.04 | S. cerevisiae deletion strains, locus YKL190W, strain CNB1, hits give low values 0.991 | S. cerevisiae deletion strains, locus YKR001C, strain vps1, hits give low values 0.984 | S. cerevisiae deletion strains, locus YKR026C, strain gcn3, hits give low values 1.02 | S. cerevisiae deletion strains, locus YKR091W, strain srl3, hits give low values 1.01 | S. cerevisiae deletion strains, locus YLL001W, strain dnm1, hits give low values 0.975 | S. cerevisiae deletion strains, locus YLL026W, hits give low values 1.03 | S. cerevisiae deletion strains, locus YLL041C, strain sdh2, hits give low values 0.99 | S. cerevisiae deletion strains, locus YLR027C, strain aat2, hits give low values 1.01 | S. cerevisiae deletion strains, locus YLR039C, strain RIC1, hits give low values 1.01 | S. cerevisiae deletion strains, locus YLR058C, strain SHM2, hits give low values 0.976 | S. cerevisiae deletion strains, locus YLR102C, strain apc9, hits give low values 1 | S. cerevisiae deletion strains, locus YLR113W, strain HOG1, hits give low values 1 | S. cerevisiae deletion strains, locus YLR221C, strain rsa3, hits give low values 0.973 | S. cerevisiae deletion strains, locus YLR258W, strain gsy2, hits give low values 1.03 | S. cerevisiae deletion strains, locus YLR262C, strain YPT6 (second series), hits give low values 0.972 | S. cerevisiae deletion strains, locus YLR262C, strain YPT6, hits give low values 0.934 | S. cerevisiae deletion strains, locus YLR268W, strain sec22, hits give low values 1 | S. cerevisiae deletion strains, locus YLR320W, strain mms22, hits give low values 0.972 | S. cerevisiae deletion strains, locus YLR330W, strain CHS5, hits give low values 1 | S. cerevisiae deletion strains, locus YLR342W, strain FKS1 (second series), hits give low values 1.1 | S. cerevisiae deletion strains, locus YLR342W, strain FKS1, hits give low values 1.03 | S. cerevisiae deletion strains, locus YLR357W, strain rsc2, hits give low values 1.01 | S. cerevisiae deletion strains, locus YLR370C, strain arc18, hits give low values 1.01 | S. cerevisiae deletion strains, locus YLR371W, strain rom2, hits give low values 1.02 | S. cerevisiae deletion strains, locus YLR384C, strain iki3, hits give low values 1.01 | S. cerevisiae deletion strains, locus YLR418C, strain cdc73, hits give low values 0.965 | S. cerevisiae deletion strains, locus YML016C, strain PPZ1, hits give low values 0.998 | S. cerevisiae deletion strains, locus YML032C, strain rad52, hits give low values 1.01 | S. cerevisiae deletion strains, locus YML120C, strain ndi1, hits give low values 1 | S. cerevisiae deletion strains, locus YML124C, strain tub3, hits give low values 0.996 | S. cerevisiae deletion strains, locus YMR058W, strain fet3, hits give low values 0.998 | S. cerevisiae deletion strains, locus YMR078C, strain ctf18, hits give low values 1 | S. cerevisiae deletion strains, locus YMR125W, strain sto1, hits give low values 1.02 | S. cerevisiae deletion strains, locus YMR129W, hits give low values 1.02 | S. cerevisiae deletion strains, locus YMR205C, strain PFK2, hits give low values 0.96 | S. cerevisiae deletion strains, locus YMR223W, strain ubp8, hits give low values 0.998 | S. cerevisiae deletion strains, locus YMR231W, strain pep5, hits give low values 0.997 | S. cerevisiae deletion strains, locus YMR307W, strain GAS1, hits give low values 0.982 | S. cerevisiae deletion strains, locus YNL067W, strain RPL9B, hits give low values 0.962 | S. cerevisiae deletion strains, locus YNL071W, strain lat1, hits give low values 1.03 | S. cerevisiae deletion strains, locus YNL183C, strain NPR1, hits give low values 0.938 | S. cerevisiae deletion strains, locus YNL209W, strain ssb2, hits give low values 1.02 | S. cerevisiae deletion strains, locus YNL233W, strain BNI4, hits give low values 0.974 | S. cerevisiae deletion strains, locus YNL248C, strain rpa49, hits give low values 1.09 | S. cerevisiae deletion strains, locus YNL250W, strain rad50, hits give low values 0.982 | S. cerevisiae deletion strains, locus YNL271C, strain bni1, hits give low values 1.01 | S. cerevisiae deletion strains, locus YNL298W, strain CLA4, hits give low values 1.01 | S. cerevisiae deletion strains, locus YNL307C, strain MCK1, hits give low values 1.01 | S. cerevisiae deletion strains, locus YNL322C, strain KRE1 (second series), hits give low values 1.05 | S. cerevisiae deletion strains, locus YNR049C, strain mso1, hits give low values 1.01 | S. cerevisiae deletion strains, locus YNR052C, strain pop2, hits give low values 1.01 | S. cerevisiae deletion strains, locus YOL006C, strain TOP1, hits give low values 0.929 | S. cerevisiae deletion strains, locus YOL012C, strain htz1 0.793 | S. cerevisiae deletion strains, locus YOL147C, strain pex11, hits give low values 0.994 | S. cerevisiae deletion strains, locus YOR001W, strain rrp6, hits give low values 0.983 | S. cerevisiae deletion strains, locus YOR061W, strain CKA2, hits give low values 0.961 | S. cerevisiae deletion strains, locus YOR069W, strain VPS5, hits give low values 1.01 | S. cerevisiae deletion strains, locus YOR070C, strain gyp1, hits give low values 1 | S. cerevisiae deletion strains, locus YOR080W, strain dia2, hits give low values 1.01 | S. cerevisiae deletion strains, locus YOR083W, strain WHI5, hits give low values 0.988 | S. cerevisiae deletion strains, locus YOR106W, strain vam3, hits give low values 1 | S. cerevisiae deletion strains, locus YOR136W, strain idh2, hits give low values 0.992 | S. cerevisiae deletion strains, locus YOR144C, strain elg1, hits give low values 1 | S. cerevisiae deletion strains, locus YOR184W, strain ser1, hits give low values 1.01 | S. cerevisiae deletion strains, locus YOR231W, strain MKK1, hits give low values 0.988 | S. cerevisiae deletion strains, locus YOR265W, strain rbl2, hits give low values 1 | S. cerevisiae deletion strains, locus YOR270C, strain vph1, hits give low values 0.848 | S. cerevisiae deletion strains, locus YOR290C, strain snf2, hits give low values 1.05 | S. cerevisiae deletion strains, locus YOR316C, strain cot1, hits give low values 1 | S. cerevisiae deletion strains, locus YPL051W, strain arl3, hits give low values 1.04 | S. cerevisiae deletion strains, locus YPL055C, strain LGE1, hits give low values 0.873 | S. cerevisiae deletion strains, locus YPL078C, strain atp4, hits give low values 1.02 | S. cerevisiae deletion strains, locus YPL106C, strain sse1, hits give low values 1.13 | S. cerevisiae deletion strains, locus YPL240C, strain hsp82, hits give low values 1.01 | S. cerevisiae deletion strains, locus YPL256C, strain CLN2, hits give low values 1.04 | S. cerevisiae deletion strains, locus YPR119W, strain clb2, hits give low values 1 | S. cerevisiae deletion strains, locus YPR141C, strain kar3, hits give low values 0.997 | S. cerevisiae deletion strains, locus YPR163C, strain tif3, hits give low values 0.998 | S. cerevisiae deletion strains, locus YPR167C, strain met16, hits give low values 1 | S. cerevisiae deletion strains, strain wtn01, hits give low values 1.03 | S. cerevisiae strains, strain wild type, hits give low values 0.979
